Results from PubChem BioAssay (Tox21).
Results filed as inconclusive are left out. Activity calls are given as the source filed them. Unless noted, calls come from the whole dose curve; as a rule, active = well fitted curve in the direction sought with a large enough effect in the repeat runs; inconclusive = weak or mixed curves; inactive = no such curve, though single readings can be large; an effect the other way counts as inactive or inconclusive.

How the values were obtained:
[1] = qHTS assay to identify small molecule antagonists of the progesterone receptor (PR) signaling pathway - cell viability counter screen (AID 1346798); note: nearly all actives have a fitted effect of over 50% in size; note: potency is the fitted concentration of half-maximal effect; for activity change, negative = cytotoxicity: series mostly up to about 92 µM
Summary of the method: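 Counter screen for cytotoxicity: viability of PR-UAS-bla HEK293T cells was measured with CellTiter-Glo luminescence following 16 hr compound exposure in the presence of R5020.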

[2] = qHTS assay to identify small molecule agonists of the progesterone receptor (PR) signaling pathway - cell viability counter screen (AID 1346799; calls by dose curve; note: nearly all actives have a fitted effect of over 45% in size; note: potency is the fitted concentration of half-maximal effect)
Summary of the method: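 Cells (PR-UAS-bla HEK293T) are plated at 3,000/well in 2% charcoal-stripped FBS medium, rested 6 hr, dosed and incubated 16 hr at 37C. CellTiter-Glo is then added and luminescence measured after 30 min at room temperature.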

[3] = qHTS assay to identify small molecule antagonists of the TGF-beta/Smad signaling pathway - cell viability counter screen (AID 1346824); note: nearly all actives have a fitted effect of over 50% in size
Summary of the method: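 SBE-bla HEK 293T cells, incubated overnight, then compound plus 0.25 ng/mL TGF-beta1 (stock added) for 5 hr at 37 C. Viability was read in the same wells by CellTiter-Glo luminescence after 30 min at room temperature.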

[4] = qHTS assay to identify small molecule agonists of the TGF-beta/Smad signaling pathway - cell viability counter screen (AID 1346829); note: top concentration of the series differs between compounds; nearly all actives have a fitted effect of over 45% in size
Summary of the method: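 Cytotoxicity counter screen: CellTiter-Glo luminescence (30 min, room temperature) measured in the SBE-bla HEK 293T reporter wells after 5 hr compound treatment at 37 C and the 2 hr substrate step.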

[5] = qHTS assay to identify small molecule agonists of the TGF-beta/Smad signaling pathway (AID 1346859; active = well fitted activation curve with a large enough effect in the signal ratio in the repeat runs, not every such curve was filed as active; the % refers to the signal ratio; note: series mostly up to about 77 µM)
Summary of the method: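 Reporter line: HEK 293T with stably integrated SBE-controlled beta-lactamase. Compound exposure lasts 5 hr at 37 C and 5% CO2; substrate loading follows for 2 hr at room temperature, with emission read at 460 and 530 nm.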

[6] = target: Thyrotropin-releasing hormone receptor (Homo sapiens) (UniProt P34981); assay: qHTS assay to identify small molecule antagonists of the thyrotropin-releasing hormone receptor (TRHR) signaling pathway (AID 1346877; active = well fitted inhibition curve with a large enough effect in the repeat runs, not every such curve was filed as active; note: series mostly up to about 51 µM)
Summary of the method: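 In this cell-based calcium flux format, HEK293 cells expressing TRHR received test compound for 5 min before the agonist TRH (1 nM final). Dye loading lasted 2 h at 37 °C.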

[7] = target: Thyrotropin-releasing hormone receptor (Homo sapiens) (UniProt P34981); assay: qHTS assay to identify small molecule agonists of the thyrotropin-releasing hormone receptor (TRHR) signaling pathway (AID 1346891; calls by dose curve; note: series mostly up to about 58 µM)
Summary of the method: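 Cells: TRHR-Hek293, seeded and incubated 18 h. Dye loading: 2 h at 37 °C. Compound added from DMSO stock by pin tool. Read-out: kinetic calcium fluorescence over 3 min.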

[8] = Caspase-3/7 induction in HepG2 cells by small molecules, qHTS assay (AID 1346978); note: nearly all actives have a fitted effect of over 15% in size; note: potency is the fitted concentration of half-maximal effect
Summary of the method: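 Wild-type HepG2 cells, 2,000/well, settled 5 hr at 37 C and 5% CO2, then compound-treated for 17 hr; caspase-3/7 activity read by luminescent Caspase-Glo 3/7 after 30 min at room temperature.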

[9] = Caspase-3/7 induction in CHO-K1 cells by small molecules, qHTS cell viability counter screen (AID 1346979); note: nearly all actives have a fitted effect of over 35% in size; note: potency is the fitted concentration of half-maximal effect
Summary of the method: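 Cytotoxicity counter screen run in parallel with the caspase-3/7 assay: CHO-K1 cells, 16hr compound treatment at 37C, then CellTiter-Fluor for 1hr before fluorescence reading.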

[10] = Caspase-3/7 induction in CHO-K1 cells by small molecules, qHTS assay (AID 1346980); note: nearly all actives have a fitted effect of over 15% in size
Summary of the method: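 Wild-type CHO-K1 cells exposed to compounds for 17hr at 37 C, 5% CO2. Caspase-3/7 activity then measured by Caspase-Glo 3/7 luminescence after 30min at room temperature.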

[11] = Caspase-3/7 induction in HepG2 cells by small molecules, qHTS cell viability counter screen (AID 1346981); note: series mostly up to about 92 µM; nearly all actives have a fitted effect of over 30% in size
Summary of the method: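 Counter screen for cytotoxicity: HepG2 exposed 16 hr to compounds, then CellTiter-Fluor viability signal (fluorescence, 1 hr reagent incubation).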

[12] = target: Nuclear receptor subfamily 1 group I member 2 (Homo sapiens) (UniProt O75469); assay: Human pregnane X receptor (PXR) small molecule agonists, qHTS assay (AID 1346982); note: nearly all actives have a fitted effect of over 35% in size; note: potency is the fitted concentration of half-maximal effect
Summary of the method: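 Luminescence (ONE-Glo, 30 min RT) after 24 hr compound exposure of PXR-Luc HepG2 cells; cells rested 5 hr post-plating in 5% charcoal-stripped FBS medium.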

[13] = target: Cytochrome P450 2D6 (Homo sapiens) (UniProt P10635); assay: Cytochrome P450 Family 2 Subfamily D Member 6 (CYP2D6) small molecule antagonists: luciferase reporter qHTS assay (AID 1671196); note: nearly all actives have a fitted effect of over 50% in size; note: potency is the fitted concentration of half-maximal effect; for activity change, negative = inhibition: series mostly up to about 120 µM
Summary of the method: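 Inhibition of CYP2D6 was gauged by loss of luminescence, since light produced tracks the luciferin generated from a proluciferin substrate. A 10 min room-temperature preincubation preceded 1 h NADPH-supported turnover.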

[14] = target: Cytochrome P450 2C19 (Homo sapiens) (UniProt P33261); assay: Cytochrome P450 Family 2 Subfamily C Member 19 (CYP2C19) small molecule antagonists: luciferase reporter qHTS assay (AID 1671197); note: nearly all actives have a fitted effect of over 65% in size; note: potency is the fitted concentration of half-maximal effect; for activity change, negative = inhibition: series mostly up to about 120 µM
Summary of the method: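 Luminescent readout of CYP2C19 activity: luciferin product detected 20 min after adding detection reagent. Before that, compound and enzyme-substrate mix preincubated 10 min at room temperature; NADPH-regenerating system started a 1 h, 37C reaction. Ketoconazole as positive control.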

[15] = target: Cytochrome P450 2C9 (Homo sapiens) (UniProt P11712); assay: Cytochrome P450 Family 2 Subfamily C Member 9 (CYP2C9) small molecule antagonists: luciferase reporter qHTS assay (AID 1671198); note: nearly all actives have a fitted effect of over 50% in size; note: potency is the fitted concentration of half-maximal effect; for activity change, negative = inhibition: series mostly up to about 120 µM
Summary of the method: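 P450-Glo proluciferin substrate with CYP2C9 enzyme; 10 min RT preincubation, then NADPH regeneration 1 h at 37C; luciferin detection reagent 20 min RT, luminescence in relative luminescence units.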

[16] = target: Cytochrome P450 1A2 (Homo sapiens) (UniProt P05177); assay: Cytochrome P450 Family 1 Subfamily A Member 2 (CYP1A2) small molecule antagonists: luciferase reporter qHTS assay (AID 1671199); note: nearly all actives have a fitted effect of over 50% in size; note: potency is the fitted concentration of half-maximal effect; for activity change, negative = inhibition: series mostly up to about 120 µM
Summary of the method: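 Signal from luciferin formed by CYP1A2 from a proluciferin substrate is read as luminescence, expressed in relative luminescence units. Compounds sit with enzyme 10 min, NADPH-driven reaction runs 1 h, all at room temperature.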

[17] = Human pregnane X receptor (PXR) small molecule agonists, qHTS cell viability counter screen (AID 1346977); note: nearly all actives have a fitted effect of over 50% in size; note: potency is the fitted concentration of half-maximal effect
Summary of the method: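 Cytotoxicity counter screen run in the same wells as the PXR luciferase assay, using PXR-Luc HepG2 cells in charcoal-stripped serum medium. Viability: CellTiter-Fluor fluorescence after 24hr compound treatment.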
% is set by controls: 0 for no effect and ±100 for the full control effect.

Chain of Cytochrome P450 2D6 (Homo sapiens) (P10635 whole entry, looked up): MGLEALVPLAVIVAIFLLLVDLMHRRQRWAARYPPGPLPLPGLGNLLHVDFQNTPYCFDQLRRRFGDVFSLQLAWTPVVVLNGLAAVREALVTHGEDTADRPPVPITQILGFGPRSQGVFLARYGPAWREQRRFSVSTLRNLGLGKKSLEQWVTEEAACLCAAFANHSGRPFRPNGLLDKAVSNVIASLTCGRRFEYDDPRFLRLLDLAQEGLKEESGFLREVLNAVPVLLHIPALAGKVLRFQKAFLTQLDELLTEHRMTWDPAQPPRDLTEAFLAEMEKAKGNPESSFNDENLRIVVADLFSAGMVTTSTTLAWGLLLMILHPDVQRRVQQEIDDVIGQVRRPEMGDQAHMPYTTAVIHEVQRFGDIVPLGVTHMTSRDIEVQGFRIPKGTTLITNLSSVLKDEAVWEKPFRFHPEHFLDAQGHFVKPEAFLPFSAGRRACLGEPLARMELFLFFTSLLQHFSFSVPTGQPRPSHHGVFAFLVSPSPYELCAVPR
Chain of Cytochrome P450 2C19 (Homo sapiens) (P33261 whole entry, looked up): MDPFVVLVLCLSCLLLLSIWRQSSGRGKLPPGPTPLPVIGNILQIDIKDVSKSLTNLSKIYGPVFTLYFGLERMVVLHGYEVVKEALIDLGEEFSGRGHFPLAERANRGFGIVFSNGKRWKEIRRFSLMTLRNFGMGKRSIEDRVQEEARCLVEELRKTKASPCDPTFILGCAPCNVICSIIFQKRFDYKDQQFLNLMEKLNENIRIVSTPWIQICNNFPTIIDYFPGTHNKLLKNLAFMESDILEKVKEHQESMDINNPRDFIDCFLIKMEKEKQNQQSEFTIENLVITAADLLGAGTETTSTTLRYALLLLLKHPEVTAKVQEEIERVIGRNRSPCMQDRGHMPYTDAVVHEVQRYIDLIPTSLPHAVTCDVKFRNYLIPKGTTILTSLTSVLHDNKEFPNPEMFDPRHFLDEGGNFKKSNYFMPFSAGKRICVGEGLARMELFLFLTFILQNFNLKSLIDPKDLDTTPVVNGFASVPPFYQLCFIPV
Chain of Nuclear receptor subfamily 1 group I member 2 (Homo sapiens) (O75469 whole entry, looked up): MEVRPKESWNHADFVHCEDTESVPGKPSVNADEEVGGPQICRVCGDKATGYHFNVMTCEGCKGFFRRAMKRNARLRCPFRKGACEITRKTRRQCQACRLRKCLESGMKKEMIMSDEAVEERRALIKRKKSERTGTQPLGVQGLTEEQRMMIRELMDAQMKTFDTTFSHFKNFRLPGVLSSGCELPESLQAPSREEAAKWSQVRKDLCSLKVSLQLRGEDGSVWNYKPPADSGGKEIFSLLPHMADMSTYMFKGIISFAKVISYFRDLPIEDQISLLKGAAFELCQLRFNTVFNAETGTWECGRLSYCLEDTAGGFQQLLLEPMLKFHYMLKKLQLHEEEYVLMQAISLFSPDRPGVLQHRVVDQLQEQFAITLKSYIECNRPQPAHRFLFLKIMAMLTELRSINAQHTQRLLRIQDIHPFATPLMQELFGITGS
Chain of Cytochrome P450 1A2 (Homo sapiens) (P05177 whole entry, looked up): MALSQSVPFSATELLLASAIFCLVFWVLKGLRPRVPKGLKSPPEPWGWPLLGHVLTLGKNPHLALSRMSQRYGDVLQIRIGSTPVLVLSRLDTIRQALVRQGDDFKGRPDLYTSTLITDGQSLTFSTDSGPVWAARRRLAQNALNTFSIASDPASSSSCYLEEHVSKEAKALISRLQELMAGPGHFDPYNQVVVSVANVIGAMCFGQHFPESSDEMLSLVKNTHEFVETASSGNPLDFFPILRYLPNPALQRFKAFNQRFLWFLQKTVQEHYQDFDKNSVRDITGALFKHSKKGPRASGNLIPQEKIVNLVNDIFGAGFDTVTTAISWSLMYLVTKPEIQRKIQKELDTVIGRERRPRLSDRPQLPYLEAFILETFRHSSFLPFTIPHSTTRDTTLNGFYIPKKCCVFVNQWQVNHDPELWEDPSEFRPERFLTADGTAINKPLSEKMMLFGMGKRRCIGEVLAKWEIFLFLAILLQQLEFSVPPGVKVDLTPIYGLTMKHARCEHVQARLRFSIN
Chain of Cytochrome P450 2C9 (Homo sapiens) (P11712 whole entry, looked up): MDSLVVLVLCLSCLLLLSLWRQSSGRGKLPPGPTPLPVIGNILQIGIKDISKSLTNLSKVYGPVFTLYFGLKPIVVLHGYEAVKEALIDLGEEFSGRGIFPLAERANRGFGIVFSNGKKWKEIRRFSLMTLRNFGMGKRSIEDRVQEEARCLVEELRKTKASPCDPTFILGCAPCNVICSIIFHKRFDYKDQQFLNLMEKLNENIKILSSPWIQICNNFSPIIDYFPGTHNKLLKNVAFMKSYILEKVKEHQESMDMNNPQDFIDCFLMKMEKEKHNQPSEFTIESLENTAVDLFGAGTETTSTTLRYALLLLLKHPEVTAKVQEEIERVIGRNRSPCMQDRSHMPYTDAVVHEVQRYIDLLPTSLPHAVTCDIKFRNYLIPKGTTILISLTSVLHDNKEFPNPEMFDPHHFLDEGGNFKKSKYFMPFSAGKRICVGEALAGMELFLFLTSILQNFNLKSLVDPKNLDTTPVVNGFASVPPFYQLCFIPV
Chain of Thyrotropin-releasing hormone receptor (Homo sapiens) (P34981 whole entry, looked up): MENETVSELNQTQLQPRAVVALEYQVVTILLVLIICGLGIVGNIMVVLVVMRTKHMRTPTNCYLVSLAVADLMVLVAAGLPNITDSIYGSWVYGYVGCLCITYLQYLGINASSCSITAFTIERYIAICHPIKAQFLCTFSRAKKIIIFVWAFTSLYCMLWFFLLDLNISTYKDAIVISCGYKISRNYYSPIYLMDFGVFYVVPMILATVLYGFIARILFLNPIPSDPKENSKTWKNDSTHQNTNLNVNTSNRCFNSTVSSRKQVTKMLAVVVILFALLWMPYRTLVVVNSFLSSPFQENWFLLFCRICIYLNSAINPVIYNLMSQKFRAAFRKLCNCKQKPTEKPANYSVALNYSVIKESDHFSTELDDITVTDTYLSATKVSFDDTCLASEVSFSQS

CCCCCCS
inactive: Potency [1] | Potency [2] | Potency [3] | Potency [4] | Potency [5] | Potency [6] | Potency [7] | Potency [8] | Potency [9] | Potency [10] | Potency [11] | Potency [12] | Potency [13]

CN1CN(C)CN(C)C1
inactive: Potency [1] | Potency [2] | Potency [3] | Potency [4] | Potency [5] | Potency [6] | Potency [7] | Potency [8] | Potency [9] | Potency [10] | Potency [11] | Potency [12] | Potency [13] | Potency [14] | Potency [15] | Potency [16]

Brc1ccccn1
inactive: Potency [1] | Potency [2] | Potency [3] | Potency [4] | Potency [5] | Potency [6] | Potency [7] | Potency [8] | Potency [9] | Potency [10] | Potency [11] | Potency [12] | Potency [13] | Potency [14] | Potency [15] | Potency [16]

CCCCCCCCCCCCCCCCCO
inactive: activity change, negative = cytotoxicity [1] -7.24% [at 18.9 µM] | activity change, negative = cytotoxicity [2] -18.8% [at 19 µM] | viability change, negative = cytotoxic [3] -8.2% [at 15.8 µM] | activity change, negative = cytotoxicity [4] -0.289% [at 15.8 µM] | activation [5] -0.867% [at 15.8 µM] | activity, negative = inhibition [6] 0.827% [at 10.5 µM] | activity change, negative = cytotoxicity [17] 3.58% [at 19 µM] | caspase activation [8] 0.39% [at 19 µM] | activity change, negative = cytotoxicity [9] 11.2% [at 19 µM] | caspase-3/7 activation [10] 1.08% [at 19 µM] | activity change, negative = cytotoxicity [11] 9.49% [at 19 µM] | activation [12] 4.62% [at 19 µM] | activity change, negative = inhibition [13] -4.81% [at 23.6 µM] | activity change, negative = inhibition [14] -5.64% [at 23.6 µM] | activity change, negative = inhibition [15] -2.94% [at 23.6 µM] | activity change, negative = inhibition [16] 6.84% [at 23.6 µM]

CCCCCCCCCCCCCc1ccccc1
inactive: Potency [1] | Potency [2] | Potency [3] | Potency [4] | Potency [5] | Potency [17] | Potency [8] | Potency [9] | Potency [10] | Potency [11] | Potency [12] | Potency [13] | Potency [14] | Potency [15] | Potency [16]

NCCCCCCNCCCCCCN
inactive: Potency [1] | Potency [2] | Potency [3] | Potency [4] | Potency [5] | Potency [6] | Potency [7] | Potency [17] | Potency [9] | Potency [10] | Potency [11] | Potency [12] | Potency [14] | Potency [16]
active: Potency [13] 4.94 µM

Clc1ccc(C(Cn2ccnc2)OCc2c(Cl)cccc2Cl)c(Cl)c1 (configuration not stated)
active: Potency [1] 5.96 µM | Potency [2] 5.96 µM | Potency [17] 23.7 µM | Potency [9] 21.1 µM
inactive: Potency [3] | Potency [4] | Potency [5] | Potency [8] | Potency [10]

CCO[Si](C)(C)OCC
inactive: Potency [1] | Potency [2] | Potency [3] | Potency [4] | Potency [5] | Potency [17] | Potency [8] | Potency [9] | Potency [10] | Potency [11] | Potency [12] | Potency [13] | Potency [14] | Potency [15] | Potency [16]

C/C=C/CO
inactive: Potency [1] | Potency [2] | Potency [3] | Potency [4] | Potency [5] | Potency [6] | Potency [17] | Potency [8] | Potency [9] | Potency [10] | Potency [11] | Potency [12] | Potency [13] | Potency [14] | Potency [15]

c1cc2c3c(c1)ccc1cccc(c13)C2
inactive: Potency [1] | Potency [2] | Potency [3] | Potency [4] | Potency [5] | Potency [6] | Potency [8] | Potency [9] | Potency [10] | Potency [11]
active: Potency [16] 3.63 µM

CCN(CC)CCNc1ccc(CO)c2sc3ccccc3c(=O)c12
inactive: Potency [3] | Potency [4] | Potency [5] | Potency [6] | Potency [10] | Potency [12] | Potency [14] | Potency [15]
active: Potency [1] 15 µM | Potency [2] 13.3 µM | Potency [17] 7.5 µM | Potency [8] 13.3 µM | Potency [9] 23.7 µM | Potency [13] 3.47 µM | Potency [16] 0.512 µM

OCCCc1cccnc1
inactive: Potency [1] | Potency [2] | Potency [3] | Potency [4] | Potency [5] | Potency [6] | Potency [7] | Potency [8] | Potency [9] | Potency [10] | Potency [11] | Potency [12] | Potency [13] | Potency [14] | Potency [15] | Potency [16]

CO[Si](CCC1CCC2OC2C1)(OC)OC (configuration not stated)
inactive: Potency [1] | Potency [2] | Potency [3] | Potency [4] | Potency [5] | Potency [6] | Potency [7] | Potency [17] | Potency [9] | Potency [10] | Potency [11] | Potency [12] | Potency [13] | Potency [15] | Potency [16]

CCC(=O)OCCc1ccccc1
active: Potency [15] 13.6 µM
inactive: Potency [1] | Potency [2] | Potency [3] | Potency [4] | Potency [5] | Potency [6] | Potency [17] | Potency [8] | Potency [10] | Potency [12] | Potency [13] | Potency [14]

CCNc1nc(NC(C)CC)nc(OC)n1 (configuration not stated)
active: Potency [12] 24.3 µM | Potency [14] 7.96 µM | Potency [16] 25.2 µM
inactive: Potency [1] | Potency [2] | Potency [3] | Potency [4] | Potency [5] | Potency [6] | Potency [7] | Potency [17] | Potency [9] | Potency [10] | Potency [11] | Potency [13] | Potency [15]

CCC(C)c1ccccc1 (configuration not stated)
inactive: Potency [1] | Potency [2] | Potency [3] | Potency [4] | Potency [5] | Potency [6] | Potency [7] | Potency [17] | Potency [9] | Potency [10] | Potency [12] | Potency [13] | Potency [14] | Potency [15] | Potency [16]

CCC1(c2cnc[nH]2)Cc2ccccc2C1
inactive: Potency [1] | Potency [2] | Potency [3] | Potency [4] | Potency [5] | Potency [6] | Potency [7] | Potency [8] | Potency [9] | Potency [10] | Potency [11] | Potency [12]
active: Potency [13] 0.977 µM | Potency [14] 0.977 µM | Potency [15] 1.55 µM | Potency [16] 8.12 µM

CCC(=O)CC(C)CC (configuration not stated)
inactive: activity change, negative = cytotoxicity [1] -3.42% [at 0.348 µM] | activity change, negative = cytotoxicity [2] 1.66% [at 0.349 µM] | viability change, negative = cytotoxic [3] 13.2% [at 0.29 µM] | activity change, negative = cytotoxicity [4] 3.15% [at 0.29 µM] | activation [5] -0.839% [at 0.29 µM] | activity change, negative = cytotoxicity [17] 0.0659% [at 0.349 µM] | caspase activation [8] 1.2% [at 0.349 µM] | activity change, negative = cytotoxicity [9] 4.19% [at 0.349 µM] | caspase-3/7 activation [10] 0.142% [at 0.349 µM] | activity change, negative = cytotoxicity [11] 6.32% [at 0.349 µM] | activation [12] 2.33% [at 0.349 µM] | activity change, negative = inhibition [13] -13% [at 0.435 µM] | activity change, negative = inhibition [14] -5.38% [at 0.435 µM] | activity change, negative = inhibition [15] -10.1% [at 0.435 µM] | activity change, negative = inhibition [16] -14.4% [at 0.435 µM]
